The supplement of paper PMC6555819

Tests used:
Assay in all cases: PBM binding z-score (relative to random genomic background probes); higher = stronger binding; sequences stand for … in GC…GCGATTGACAGCGTAGAATGAAGG
[1] = tested on: PPARg:RXRa DBDmut IVT, anti-RXR (DBD mutation: RXRa K156A/R161A, NR concentration 270 nM, RXRa partner concentration 90 nM)
Method in brief: (§1)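 The probes on custom Agilent 4×180K protein-binding microarrays were double-stranded, with 34-nt variable regions bearing direct-repeat seeds, single-nucleotide variants, half-site ablations and random human genomic background sequences. Incubation lasted 1 h with ligand-free nuclear receptor dimers in PBS pH 7.4, 2% milk, 0.02% Triton X-100, 1 mM DTT, 0.2 mg/mL BSA and 0.4 mg/ml salmon testes DNA. Antibodies against each partner (one per run) detected bound dimers, and fluorescence scans were regression-normalized. Binding z-scores take the random background probes as reference.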

[2] = tested on: PPARg:RXRa IVT, anti-PPARg (NR concentration 270 nM, RXRa partner concentration 90 nM)
Method in brief: as §1

[3] = tested on: PPARg DBDmut:RXRa IVT, anti-PPARg (DBD mutation: PPARg1 K132A/R137A, NR concentration 270 nM, RXRa partner concentration 90 nM)
Method in brief: as §1

[4] = tested on: PPARg DBDmut IVT, anti-PPARg (DBD mutation: PPARg1 K132A/R137A, NR concentration 270 nM)
Method in brief: as §1

[5] = tested on: PPARg homodimer (NR concentration 180 nM)
Method in brief: as §1

[6] = tested on: PXR:RXRa (NR concentration 270 nM, RXRa partner concentration 90 nM)
Method in brief: as §1

[7] = tested on: PXR homodimer (NR concentration 270 nM)
Method in brief: as §1

[8] = tested on: RARa:RXR (NR concentration 270 nM, RXRa partner concentration 90 nM)
Method in brief: as §1

[9] = tested on: RARa homodimer (NR concentration 270 nM)
Method in brief: as §1

[10] = tested on: RARb:RXRa (NR concentration 270 nM, RXRa partner concentration 90 nM)
Method in brief: as §1

| Sequence | PBM binding z-score [1] | PBM binding z-score [2] | PBM binding z-score [3] | PBM binding z-score [4] | PBM binding z-score [5] | PBM binding z-score [6] | PBM binding z-score [7] | PBM binding z-score [8] | PBM binding z-score [9] | PBM binding z-score [10] |
| --- | --- | --- | --- | --- | --- | --- | --- | --- | --- | --- |
| ACTAGTTGGTCACCTGAGGTCACACACAATTCGG | 2.55 | 3.78 | 1.79 | 1.35 | 4.91 | 6.25 | 3.12 | 5.48 | 2.94 | 3.91 |
| CGTCCAAGGTCATAGGAGGTCATTGAAGACAGAT | 3.6 | 4.68 | 0.258 | 0.325 | 4.58 | 7.17 | 10 | 6.52 | 2.32 | 5.47 |
| CGTCAAAGTTCAAGGTAAAGTAACAGAAAGCAGC | 0.433 | 1.82 | 0.69 | 0.346 | 2.5 | 3.99 | 2.2 | 3.47 | 1.3 | 4.95 |
| CCTAGTTGGTCAGGAGGTCCCACACCGGATATGA | 0.207 | 0.483 | -0.124 | -0.0969 | 1.06 | -0.0476 | 0.63 | -0.0305 | 0.95 | 0.64 |
| GCTGCTCGGTCAACTGATGGTCAGCTAAAGCTCG | 0.634 | -0.00578 | -0.981 | -0.237 | -0.156 | -0.105 | -0.492 | 0.225 | -0.934 | 2.87 |
| CAAACTAGGTCAAGGTCAAATTCGGTTTGTGCCA | 8.72 | 8.78 | 2.45 | 3.07 | 4.71 | 5.45 | 2.83 | 5.82 | 2.26 | 5.09 |
| AGTCAAAGTTGATCTAGGTAACGTAAGATATGCT | 0.813 | 2.74 | 0.517 | 1.07 | -0.371 | -0.212 | -0.146 | -0.0598 | -0.276 | 0.672 |
| CGTCCAACGTCAGCAGGTCAGTGAAAGCGACGTG | 0.148 | 0.161 | -0.345 | -1.13 | -0.114 | 0.174 | -0.448 | 0.556 | -0.438 | 1.82 |
| CCTACGGGGCCAAGGTCATTGATCAGTCAAAGCA | 0.0794 | 1.73 | -1.66 | -0.738 | 2.31 | 3.58 | 0.818 | 3.78 | -0.181 | 3.57 |
| GCTTACGGGTCAAAGGTTAAAGCATGAATAGAAT | 4.74 | 6.3 | 1.36 | 2.46 | 1.69 | 6.29 | 0.364 | 8.66 | 0.51 | 4.94 |
| ATAGAAAGGTCGAAGGTGAGTATACCCACCCGAA | 0.0338 | 2.05 | 1.17 | 0.496 | 1.85 | 2.82 | 0.22 | 4.08 | 0.667 | 3.64 |
| CCTTACGGGTCACTCCAGGTTCTAGCATCGGAGT | 2.92 | 3.24 | 0.0574 | -0.343 | 1.37 | 3.13 | -0.323 | 3.39 | 0.55 | 3.63 |
| TCTCGGAGGACACGAAACGTCAGAGCTCGACATC | 1.4 | 0.0714 | -0.35 | -0.247 | -0.276 | -0.408 | -0.586 | -0.175 | -0.713 | 1.25 |
